Experimental data taken from PubChem BioAssay (Tox21).
Inconclusive results are not listed. The source made the active and inactive calls. Calls come from the whole dose curve; as a rule, active = well fitted curve in the direction sought with a large enough effect in the repeat runs; inconclusive = weak or mixed curves; inactive = no such curve, though single readings can be large; an effect the other way counts as inactive or inconclusive.

Key:
[1] = A CellTox Green Cytotoxicity Assay to monitor cytotoxicity in HEK293 cells - 32 hour (AID 1224881); note: nearly all actives have a fitted effect of over 40% in size
Procedure, shortened: (§1)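 Nonlytic real-time cytotoxicity: HEK293 + CellTox Green reagent plated, 5 h preincubation, pintool compound addition (23 nL in DMSO), 37 C for 40 h, fluorescence measured at successive time points.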

[2] = A CellTox Green Cytotoxicity Assay to monitor cytotoxicity in HepG2 cells - 0 hour (AID 1224882); note: nearly all actives have a fitted effect of over 35% in size
Procedure, shortened: (§2)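 Read-out is fluorescence of a cyanine dye excluded from live cells that stains DNA of dead HepG2 cells, with signal proportional to cytotoxicity. Plates were read at 0, 8, 16, 24, 32 and 40 h after compound addition.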

[3] = A CellTox Green Cytotoxicity Assay to monitor cytotoxicity in HepG2 cells - 32 hour (AID 1224883); note: nearly all actives have a fitted effect of over 50% in size
Procedure, shortened: as §2

[4] = A CellTox Green Cytotoxicity Assay to monitor cytotoxicity in HEK293 cells - 8 hour (AID 1224884); note: nearly all actives have a fitted effect of over 35% in size
Procedure, shortened: as §1

[5] = qHTS RealTime-Glo MT Cell Viability Assay in HepG2 cells - 16 hour (AID 1224885); note: nearly all actives have a fitted effect of over 50% in size
Procedure, shortened: (§3)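 HepG2 cells (600/well) were dispensed with RealTime-Glo reagents, incubated 5 h at 37 °C, then treated with compounds in DMSO for up to 40 h. Nonlytic NanoLuc luminescence reflecting viable cells was read at each stated time point.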

[6] = qHTS RealTime-Glo MT Cell Viability Assay in HEK293 cells - 24 hour (AID 1224886); note: top concentration of the series differs between compounds; nearly all actives have a fitted effect of over 50% in size
Procedure, shortened: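 HEK293 cells seeded with NanoLuc/prosubstrate reagent, rested 5 h at 37 C, then dosed and kept at 37 C up to 40 h. Nonlytic real-time luminescence from viable cells read at 0, 8, 16, 24, 32 and 40 h.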

[7] = qHTS RealTime-Glo MT Cell Viability Assay in HEK293 cells - 8 hour (AID 1224887); note: top concentration of the series differs between compounds; nearly all actives have a fitted effect of over 50% in size
Procedure, shortened: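 Cells were seeded together with NanoLuc luciferase and a prosubstrate that viable cells reduce to a luciferase substrate. After a 5 h incubation at 37 C/5% CO2, compounds were added and luminescence was measured repeatedly during 40 h of treatment.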

[8] = A CellTox Green Cytotoxicity Assay to monitor cytotoxicity in HEK293 cells - 16 hour (AID 1224888); note: nearly all actives have a fitted effect of over 35% in size
Procedure, shortened: as §1

[9] = qHTS RealTime-Glo MT Cell Viability Assay in HepG2 cells - 0 hour (AID 1224889); note: nearly all actives have a fitted effect of over 50% in size
Procedure, shortened: as §3

[10] = A CellTox Green Cytotoxicity Assay to monitor cytotoxicity in HepG2 cells - 8 hour (AID 1224890); note: nearly all actives have a fitted effect of over 45% in size
Procedure, shortened: as §2
% is set by controls: 0 for no effect and ±100 for the full control effect.

CC(C(=O)O)c1ccc(CC2CCCC2=O)cc1 (stereo not drawn)
inactive: Potency [1] | Potency [2] | Potency [3] | Potency [4] | Potency [5] | Potency [6] | Potency [7] | Potency [8] | Potency [9] | Potency [10]

O=C1OC(=O)C2CCCCC12 (stereo not drawn)
inactive: Potency [1] | Potency [2] | Potency [3] | Potency [4] | Potency [5] | Potency [6] | Potency [7] | Potency [8] | Potency [9] | Potency [10]

N[C@H](C(=O)O)c1ccc(O)cc1
inactive: Potency [1] | cytotoxicity [2] -7.08% [at 15.8 µM] | cytotoxicity increase [3] -6.23% [at 15.8 µM] | cytotoxicity increase [4] 0.0185% [at 15.8 µM] | activity change, negative = cytotoxic [5] 1.01% [at 15.8 µM] | activity change, negative = cytotoxicity [6] 1.77% [at 15.8 µM] | activity change, negative = cytotoxicity [7] 4.01% [at 15.8 µM] | activity change [8] 0.584% [at 15.8 µM, hits give high values] | activity change, negative = cytotoxicity [9] 1.28% [at 15.8 µM] | cytotoxicity increase [10] -9.51% [at 15.8 µM]

NS(=O)(=O)c1cc(C(=O)NN2C[C@H]3[C@H]4CCC(C4)[C@H]3C2)ccc1Cl
inactive: Potency [1] | Potency [2] | Potency [3] | Potency [4] | Potency [5] | Potency [6] | Potency [7] | Potency [8] | Potency [9]

CC(NC(CCc1ccccc1)C(=O)O)C(=O)N1C(=O)N(C)CC1C(=O)O (stereo not drawn)
inactive: Potency [1] | Potency [2] | Potency [3] | Potency [4] | Potency [5] | Potency [6] | Potency [7] | Potency [8] | Potency [9] | Potency [10]

COC(=O)[C@@H](N)Cc1ccc(O)c(O)c1
inactive: Potency [1] | Potency [2] | Potency [3] | Potency [4] | Potency [5] | Potency [6] | Potency [7] | Potency [8] | Potency [9] | Potency [10]

O=C(O)c1ccccc1OP(=O)(O)O
inactive: Potency [1] | Potency [2] | Potency [3] | Potency [4] | Potency [5] | Potency [6] | Potency [7] | Potency [8] | Potency [9]

CCCCC/C=C\CCC=O
inactive: Potency [1] | Potency [2] | Potency [3] | Potency [4] | Potency [5] | Potency [6] | Potency [7] | Potency [8] | Potency [9]

CCCN(CCC)CCc1cccc2c1CC(=O)N2
inactive: Potency [1] | Potency [2] | Potency [3] | Potency [4] | Potency [5] | Potency [6] | Potency [7] | Potency [8] | Potency [9]

C=C(C)C(=O)OCCCCCCCC(C)C
inactive: Potency [1] | Potency [2] | Potency [3] | Potency [4] | Potency [5] | Potency [6] | Potency [7] | Potency [8] | Potency [9]

COc1nc(N)nc2c1ncn2[C@@H]1O[C@H](CO)[C@@H](O)[C@@H]1O
inactive: Potency [1] | Potency [2] | Potency [3] | Potency [4] | Potency [5] | Potency [6] | Potency [7] | Potency [8] | Potency [9] | Potency [10]

CC(C)CCCC(C)N (stereo not drawn)
inactive: Potency [1] | Potency [2] | Potency [3] | Potency [4] | Potency [5] | Potency [6] | Potency [7] | Potency [8] | Potency [9] | Potency [10]

Brc1c(NC2=NCCN2)ccc2nccnc12
inactive: Potency [1] | Potency [2] | Potency [3] | Potency [4] | Potency [5] | Potency [6] | Potency [7] | Potency [8] | Potency [9] | Potency [10]

CCC(=O)OC(C)c1ccccc1 (stereo not drawn)
inactive: Potency [1] | Potency [2] | Potency [3] | Potency [4] | Potency [5] | Potency [6] | Potency [7] | Potency [9]

CCC(C)S (stereo not drawn)
inactive: cytotoxicity increase [1] 1.61% [at 2.72 µM] | cytotoxicity [2] -2.37% [at 2.72 µM] | cytotoxicity increase [3] 1.17% [at 2.72 µM] | cytotoxicity increase [4] 0.141% [at 2.72 µM] | activity change, negative = cytotoxic [5] -0.5% [at 2.72 µM] | activity change, negative = cytotoxicity [6] 1.35% [at 2.72 µM] | activity change, negative = cytotoxicity [7] 2.1% [at 2.72 µM] | activity change [8] 1.7% [at 2.72 µM, hits give high values] | activity change, negative = cytotoxicity [9] 5.41% [at 2.72 µM] | cytotoxicity increase [10] -0.336% [at 2.72 µM]

FC(F)OC(Cl)C(F)(F)F (stereo not drawn)
inactive: Potency [1] | Potency [2] | Potency [3] | Potency [4] | Potency [5] | Potency [6] | Potency [7] | Potency [8] | Potency [9] | Potency [10]

CCOC(=O)c1c(C)n(C)c2ccc(O)cc12
inactive: Potency [1] | Potency [2] | Potency [3] | Potency [4] | Potency [5] | Potency [6] | Potency [7] | Potency [8] | Potency [9] | Potency [10]

Cc1cc(O)cc2c1O[C@](C)(CCC[C@H](C)CCC[C@H](C)CCCC(C)C)CC2
inactive: Potency [1] | Potency [2] | Potency [3] | Potency [4] | Potency [5] | Potency [6] | Potency [7] | Potency [8] | Potency [9] | Potency [10]

COC(=O)c1cc(C(=O)OC)cc(S(=O)(=O)O)c1
inactive: Potency [1] | Potency [2] | Potency [3] | Potency [4] | Potency [5] | Potency [6] | Potency [7] | Potency [8] | Potency [9] | Potency [10]

CC(=O)Nc1c(I)cc(I)c(C(=O)O)c1I
inactive: Potency [1] | Potency [2] | Potency [3] | Potency [4] | Potency [5] | Potency [6] | Potency [7] | Potency [8] | Potency [9] | Potency [10]

CCO/C([O-])=N/c1c[n+](N2CCOCC2)no1
inactive: Potency [1] | Potency [2] | Potency [3] | Potency [4] | Potency [5] | Potency [6] | Potency [7] | Potency [8] | Potency [9] | Potency [10]

CC(C)c1cc2c(cc1S(=O)(=O)O)[C@@]1(C)CCC[C@@](C)(C(=O)O)[C@@H]1CC2
inactive: Potency [1] | Potency [2] | Potency [3] | Potency [4] | Potency [5] | Potency [6] | Potency [7] | Potency [8] | Potency [9] | Potency [10]

Nc1ccc(S(=O)(=O)Nc2ccnn2-c2ccccc2)cc1
inactive: Potency [1] | cytotoxicity [2] 3.97% [at 15.8 µM] | cytotoxicity increase [3] 3.28% [at 15.8 µM] | cytotoxicity increase [4] 1.9% [at 15.8 µM] | activity change, negative = cytotoxic [5] -1.35% [at 15.8 µM] | activity change, negative = cytotoxicity [6] 7.4% [at 15.8 µM] | activity change, negative = cytotoxicity [7] 7.76% [at 15.8 µM] | activity change [8] 2.29% [at 15.8 µM, hits give high values] | activity change, negative = cytotoxicity [9] -1.91% [at 15.8 µM] | cytotoxicity increase [10] 0.943% [at 15.8 µM]

Cc1c(NC(C)C)c(=O)n(-c2ccccc2)n1C
inactive: Potency [1] | Potency [2] | Potency [3] | Potency [4] | Potency [5] | Potency [6] | Potency [7] | Potency [8] | Potency [9] | Potency [10]
